Measurements taken from PubChem BioAssay.
The source made the active and inactive calls.

Tests used:
[1] = system: Human papillomavirus type 1a protein E7 (residues 44-93); test: HPV1a E7 fragment binders on microarrays, primary screen, biochemical, small-molecule microarray, residues 44-93, 635 nm fluorescence (AID 1108); conditions: small-molecule microarray binding, fluorescence 635 nm; higher = more signal;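 also: E7 fragment applied at 1 µg/mL in TBST for 1 h at 4 C; score combines spot fluorescence with its signal to noise ratio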
[2] = modulators of HCV replicon luciferase signal, primary screen, HCV replication inhibitor project, Huh7 cells, luciferase reporter (AID 1109); conditions: 48 h, higher = more signal;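 also: huh7 hepatoma cells harbouring a luciferase neomycin HCV replicon reporter; luciferase luminescence as measure of HCV replicon replication; test concentration not given here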
[3] = molecular target: Left-right determination factor 2 (Homo sapiens) (UniProt O00292); test: LEFTY2 binders on small-molecule microarrays, primary screen, biochemical, small-molecule microarray, 635 nm fluorescence scan (AID 1110); conditions: LEFTY2 binding, higher = more signal
[4] = molecular target: Calmodulin-1 (Homo sapiens) (UniProt P0DP23); test: CALM1 binders on microarrays, EGTA buffer, profiling panel, biochemical, small-molecule microarray, Cy5-labelled CALM1 (AID 1111); conditions: Cy5-CALM1 binding fluorescence, higher = more signal;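 also: labelled calmodulin applied in Tris saline Tween buffer holding calcium plus EGTA and DTT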
[5] = molecular target: Calmodulin-1 (Homo sapiens) (UniProt P0DP23); test: calcium-bound CALM1 binders on microarrays, profiling panel, artefact control for SMM control-protein annotation, biochemical, small-molecule microarray, Cy5-labelled CALM1, plus calcium (AID 1112); conditions: Cy5-CALM1 binding fluorescence, higher = more signal;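 also: score merges spot fluorescence with signal to noise from triplicate slides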
[6] = small-molecule microarray binders of probe aWnt5a, primary screen, biochemical, biotinylated probe, 635/667 nm fluorescence (AID 1113); conditions: higher = more signal;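 also: score merges 667 nm fluorescence intensity with signal-to-noise per printed feature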
[7] = small-molecule microarray binders of probe aShh, primary screen, biochemical, biotinylated probe, 635/667 nm fluorescence (AID 1114); conditions: higher = more signal;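 also: probe is biotin-labelled aShh protein from a stem cell growth factor screen; measures binding of labelled protein to compounds printed on the slide; score merges feature fluorescence at 667 nm with signal-to-noise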
[8] = small-molecule microarray binders of probe aNog, primary screen, biochemical, biotinylated probe, 635/667 nm fluorescence (AID 1115); conditions: higher = more signal;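 also: probe is biotinylated aNog protein used at 0.15 µg/mL for 1 h at 4 C; z-score combines 667 nm fluorescence of each spot with its signal to noise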
[9] = molecular target: Torsin-1A-interacting protein 1 (Homo sapiens) (UniProt Q5JTV8); test: LAP1 binders from COS7 cell lysate, primary screen, small-molecule microarray, 635/667 nm fluorescence (AID 1116); conditions: COS7-hLAP1 lysate binding, 635 nm fluorescence, higher = more signal
[10] = molecular target: Alpha-bungarotoxin (Bungarus multicinctus) (UniProt P60615); test: alpha-bungarotoxin binders on microarray, profiling panel, artefact control for SMM control protein annotation, biochemical, small-molecule microarray, Alexa647 label, 635/667 nm fluorescence (AID 1117); conditions: alpha-BTX-A647 binding fluorescence, higher = more signal
Albumin (Bos taurus) = Albumin (Bos taurus) (UniProt P02769); test: bovine serum albumin binders on microarray, profiling panel, artefact control for SMM control protein annotation, biochemical, small-molecule microarray, Alexa647 label, 635/667 nm fluorescence (AID 1118); conditions: BSA-A647 binding, fluorescence 635 nm, higher = more signal;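 also: score merges 667 nm emission intensity and signal-to-noise per printed compound spot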
[11] = small-molecule microarray binders of probe aXIP, primary screen, biochemical, NeuroSMM set, 635/667 nm fluorescence (AID 1119); conditions: higher = more signal, called active from +8 up or from −8 down;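 also: probe is the protein aXip251-270 applied at 1 µg/mL to compound-printed slides; binding of probe to printed compounds measured as 667 nm fluorescence plus signal to noise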
[12] = small-molecule binders of probe aNOTCH3, primary screen, biochemical, small-molecule microarray, 635/667 nm fluorescence (AID 1120); conditions: higher = more signal;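 also: probe is a biotin-tagged antibody raised against NOTCH3 rather than NOTCH3 protein; score merges spot fluorescence near 667 nm with spot signal to noise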
[13] = small-molecule binders of probe aNOTCH2, primary screen, biochemical, small-molecule microarray, 635/667 nm fluorescence (AID 1121); conditions: higher = more signal;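 also: score merges feature fluorescence read at 667 nm with its signal to noise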
[14] = molecular target: Carbonic anhydrase 2 (Homo sapiens) (UniProt P00918); test: CAII small-molecule binders, profiling panel, biochemical, small-molecule microarray, Alexa647-labelled CAII (AID 1122); conditions: CAII-A647 binding fluorescence, higher = more signal
[15] = COS7 lysate on small-molecule microarray, probe aHis, 635 nm (AID 1123); conditions: COS7 cell lysate, fluorescence, higher = more signal;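 also: z-score combines 667nm fluorescence intensity with signal-to-noise per printed compound spot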
[16] = compound binding in COS7 lysate, probe aLAP1, primary screen, cell lysate, small-molecule microarray (AID 1124); conditions: probe aLAP1, fluorescence, higher = more signal;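 also: lysate comes from COS7 cells expressing LAP1 and is applied at 0.3 µg/mL; score merges spot fluorescence near 667 nm with signal-to-noise over triplicate slides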
Sam68 (KHDRBS1) = test: Sam68 small-molecule binders, primary screen, biochemical, small-molecule microarray, 635 nm fluorescence (AID 1125); conditions: small-molecule microarray binding, higher = more signal;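 also: score merges 667 nm channel intensity with signal to noise over triplicate slides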
[17] = system: Chordin-like protein 2 (CHRDL2); test: CHRDL2 small-molecule binders, primary screen, biochemical, small-molecule microarray, 635 nm fluorescence (AID 1126); conditions: small-molecule microarray binding, fluorescence 635 nm; higher = more signal;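 also: printed compound slides probed with Chrdl2 protein at 4 µg/mL for 1 h at 4 C; score merges 667 nm emission intensity with signal to noise over three replicate slides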
[18] = molecular target: Concanavalin-A (Canavalia ensiformis) (UniProt P02866); test: ConA small-molecule binders, primary screen, artefact control for SMM control protein annotation, biochemical, small-molecule microarray, Alexa647 label, 635 nm (AID 1127); conditions: ConA-A647 binding fluorescence, higher = more signal;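 also: z combines 667 nm emission intensity with signal-to-noise across three replicate slides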
Sequence of Concanavalin-A (Canavalia ensiformis) (P02866 whole entry, looked up): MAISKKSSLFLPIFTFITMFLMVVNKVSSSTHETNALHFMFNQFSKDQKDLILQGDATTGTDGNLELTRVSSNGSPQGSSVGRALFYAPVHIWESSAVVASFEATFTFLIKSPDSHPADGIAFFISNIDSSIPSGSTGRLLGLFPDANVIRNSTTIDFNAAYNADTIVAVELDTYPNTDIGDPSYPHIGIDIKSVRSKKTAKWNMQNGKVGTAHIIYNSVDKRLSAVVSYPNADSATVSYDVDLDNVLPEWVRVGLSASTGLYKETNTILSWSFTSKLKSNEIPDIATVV

Sequence of Albumin (Bos taurus) (P02769 whole entry, looked up): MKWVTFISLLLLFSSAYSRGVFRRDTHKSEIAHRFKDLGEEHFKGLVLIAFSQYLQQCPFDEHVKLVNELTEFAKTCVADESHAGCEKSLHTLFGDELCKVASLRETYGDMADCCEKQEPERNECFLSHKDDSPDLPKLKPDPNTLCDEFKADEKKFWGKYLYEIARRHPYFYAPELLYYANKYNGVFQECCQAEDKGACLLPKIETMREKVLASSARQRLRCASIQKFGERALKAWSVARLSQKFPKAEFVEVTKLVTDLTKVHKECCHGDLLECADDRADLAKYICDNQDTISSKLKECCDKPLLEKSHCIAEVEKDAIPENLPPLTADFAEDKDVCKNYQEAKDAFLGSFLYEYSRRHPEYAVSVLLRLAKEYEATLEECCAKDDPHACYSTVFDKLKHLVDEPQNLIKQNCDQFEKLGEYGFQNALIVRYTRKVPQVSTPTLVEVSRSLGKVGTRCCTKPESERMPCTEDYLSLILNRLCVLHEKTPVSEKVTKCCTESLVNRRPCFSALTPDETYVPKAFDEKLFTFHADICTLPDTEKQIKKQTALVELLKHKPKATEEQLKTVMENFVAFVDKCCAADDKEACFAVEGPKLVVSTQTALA
Sequence of Left-right determination factor 2 (Homo sapiens) (O00292 whole entry, looked up): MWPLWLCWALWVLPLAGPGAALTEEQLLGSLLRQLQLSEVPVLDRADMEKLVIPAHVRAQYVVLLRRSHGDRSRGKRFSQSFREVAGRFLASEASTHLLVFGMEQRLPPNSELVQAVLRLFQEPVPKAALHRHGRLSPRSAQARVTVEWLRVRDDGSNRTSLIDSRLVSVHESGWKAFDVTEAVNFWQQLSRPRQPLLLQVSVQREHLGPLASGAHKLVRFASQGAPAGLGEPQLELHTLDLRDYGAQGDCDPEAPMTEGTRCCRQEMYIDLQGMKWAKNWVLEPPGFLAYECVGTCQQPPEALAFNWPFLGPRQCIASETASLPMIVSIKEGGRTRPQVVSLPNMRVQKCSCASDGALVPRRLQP
Sequence of Alpha-bungarotoxin (Bungarus multicinctus) (P60615 whole entry, looked up): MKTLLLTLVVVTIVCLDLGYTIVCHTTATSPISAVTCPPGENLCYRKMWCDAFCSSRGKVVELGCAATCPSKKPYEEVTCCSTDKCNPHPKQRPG
Sequence of Torsin-1A-interacting protein 1 (Homo sapiens) (Q5JTV8 whole entry, looked up): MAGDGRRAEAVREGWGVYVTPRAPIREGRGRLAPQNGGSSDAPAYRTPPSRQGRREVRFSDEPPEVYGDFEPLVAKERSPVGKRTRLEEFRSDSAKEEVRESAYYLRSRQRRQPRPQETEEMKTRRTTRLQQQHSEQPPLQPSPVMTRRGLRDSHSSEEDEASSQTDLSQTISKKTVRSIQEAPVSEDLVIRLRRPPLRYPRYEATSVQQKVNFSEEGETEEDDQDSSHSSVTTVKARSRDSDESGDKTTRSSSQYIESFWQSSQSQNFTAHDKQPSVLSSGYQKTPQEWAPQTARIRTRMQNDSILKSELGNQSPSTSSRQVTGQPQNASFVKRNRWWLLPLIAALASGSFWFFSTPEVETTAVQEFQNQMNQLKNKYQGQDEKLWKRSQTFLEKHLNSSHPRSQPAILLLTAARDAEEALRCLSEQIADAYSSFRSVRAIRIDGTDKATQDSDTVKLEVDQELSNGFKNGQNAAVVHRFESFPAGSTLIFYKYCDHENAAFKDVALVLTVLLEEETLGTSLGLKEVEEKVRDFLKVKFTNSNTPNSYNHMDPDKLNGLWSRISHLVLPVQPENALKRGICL

Compound	composite z-score [1]	z-score [2]	composite z-score [3]	composite z-score [4]	composite z-score [5]	composite z-score [6]	composite z-score [7]	composite z-score [8]	composite z-score [9]	composite z-score [10]	composite z-score (Albumin (Bos taurus))	composite Z-score [11]	composite z-score [12]	composite z-score [13]	composite z-score [14]	composite z-score [15]	composite z-score [16]	composite z-score (Sam68 (KHDRBS1))	composite z-score [17]	composite z-score [18]
CCCNC(=O)[C@@]1(C)c2ccccc2C(=O)N(c2ccc(C)cn2)[C@H]1c1ccc(CO)cc1	-0.846	0.155	0.384	-0.474	-0.524	-0.124	-0.291	0.0373	0.311	-0.163	-0.0296	0.164 (inactive)	-0.246	-0.108	0.699	-0.604	-0.105	-0.264	0.0286	-0.283
CC1CC/C=C\[C@H]2OC34C=CCN(Cc5ccccc5)C(=O)[C@H]3N(C(CO)C(C)C)C(=O)[C@@H]4C2C(=O)O1 (stereo not given in full)	-0.376	-0.386	-0.369	-0.862	-0.528	-0.176	-0.0709	-0.12	0.344	-0.677	-1.39	-0.263 (inactive)	0.0666	-0.0418	0.821	0.152	0.219	-0.271	-0.398	-0.355
O=C(O)[C@@H]1[C@@H]2C(=O)N(c3ccccc3)C(=O)[C@@H]2C[C@@H]1Sc1ccccc1	-0.933	0.0105	-0.603	0.172	0.474	0.0676	0.328	-0.0554	0.351	-0.909	-0.037	0.0618 (inactive)	-0.0932	-0.0572	0.526	0.796	0.627	-0.983	-1.06	-0.607
C=CC[C@@H](OC(=O)Nc1ccc(OC)cc1)c1ccc(O)c(F)c1	0.954	-1.73	-0.784	-0.976	-0.427	-0.184	0.0141	-0.0602	1.55	-0.418	0.66	0.683 (inactive)	-0.266	-0.153	0.493	1.93	0.738	-0.56	-0.861	-0.9
C=CCC(OC(C)=O)[C@@H]1[C@@H](N(Cc2cc3ccccc3o2)C(=O)Cc2ccc(F)cc2)c2cc(OCCCO)ccc2N1C(=O)Cc1ccc2ccccc2c1 (stereo not given in full)	-0.266	0.185	-0.537	0.0637	0.34	-0.147	0.0639	-0.136	0.0568	0.317	0.533	0.242 (inactive)	-0.0311	-0.104	-0.208	0.615	-0.0657	-0.39	-0.21	0.296
CCCCN1CC=CC23O[C@@H]4/C=C\CCC(C)OC(=O)C4[C@H]2C(=O)N(CCCO)[C@@H]3C1=O (stereo not given in full)	-0.169	-0.398	-0.949	-0.0083	0.458	-0.252	0.535	-0.362	-0.318	-0.566	-0.741	0.986 (inactive)	-0.41	-0.171	0.283	-0.0462	0.359	-0.62	-1.38	0.12
C=CCNC(=O)[C@@H]1[C@H]2C(=O)O[C@H](c3ccccc3)[C@H](c3ccccc3)N2[C@H](c2ccc(O)cc2)[C@@]12C(=O)N(C(=O)OCCOC)c1ccc(C#CC3=CCCCC3)cc12	1.36	-2.14	0.588	0.544	-0.0251	-0.0685	-0.0769	0.185	0.319	0.662	0.179	0.683 (inactive)	0.138	-0.14	0.32	1.57	0.354	1.28	0.673	0.737
COc1ccc([Si](C)(C)[C@H]2[C@H](CC(=O)N3CCC[C@H]3CO)O[C@@]3(C(=O)N(Cc4ccc(N5CCOC5=O)cc4)c4ccccc43)[C@@H]2C)cc1	1.37	-2.52	0.75	0.655	0.0967	0.0194	-0.223	-0.172	0.833	1.08	-0.195	-0.0549 (inactive)	0.336	-0.075	0.364	1.89	0.145	1.34	0.731	0.618
